35 compounds from PubChem BioAssay (NCATS) can be followed below.

Records with an inconclusive call do not appear. Entries that show only a call come without a potency. Calls of active or inactive are those of the source. The call rests on the fitted dose curve; in most records, active means well fitted curve in the direction sought with a large enough effect; inconclusive means small, poorly fitted or top-dose-only effect, or another doubt; inactive means no such curve, though single readings can be large; an effect the other way counts as inactive or inconclusive.
Potency means the concentration at half of the fitted maximal effect.

The first test is described as follows: qHTS of pediatric cancer cell lines to identify multiple opportunities for drug repurposing: Primary screen for LAN-5 cells (AID 1347100). Particulars: LAN-5 neuroblastoma viability, CellTiter-Glo luminescence, 48 h; series mostly up to 46 µM. The method in brief: (§1)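 Cells (500-1,000/well) rested 5 h, then received compounds for 48 h; metabolically active cells were measured by CellTiter-Glo luminescence. Final concentrations spanned up to 46 µM (MIPE, 11-point) or 0.59 nM-46 µM (NPC, 8-point) in primary screens, 11-point in follow-ups.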
`CC(C)=CCNc1ncnc2c1ncn2[C@@H]1O[C@H](CO)[C@@H](O)[C@H]1O`: the Potency was 5.96 µM (active).

With `CCC1=C[C@@H]2CN(C1)Cc1c([nH]c3ccccc13)[C@@](C(=O)OC)(c1cc3c(cc1OC)N(C)[C@H]1[C@@](O)(C(=O)OC)[C@H](OC(C)=O)[C@]4(CC)C=CCN5CC[C@]31[C@@H]54)C2`, the Potency was 0.0084 µM (active).

With `O=C(O)[C@@H](O)[C@H](O)[C@H](O)[C@@H](O)C(=O)O`, the Potency entry was “inactive”.

In the case of `CC(=O)OCC(=O)Nc1cc(C#N)cc(NC(=O)COC(C)=O)c1Cl`, the Potency entry is “inactive”.

For `O=C(Nc1ccc(S(=O)(=O)N2CCOCC2)cc1)c1cc(Cl)ccc1NS(=O)(=O)c1ccc(Cl)s1`, the Potency result is “inactive”.

As to `C[C@]12CCC(=O)C=C1CC[C@@H]1[C@@H]2[C@@H](O)C[C@@]2(C)[C@H]1CC[C@]2(O)C(=O)COC(=O)CCC(=O)O`, the Potency result was “inactive”.

As to `CC1(C)S[C@@H]2[C@H](NC(=O)C(c3ccccc3)S(=O)(=O)O)C(=O)N2[C@H]1C(=O)O` (some centres not stated), the Potency entry is “inactive”.

Regarding `CC(=O)Nc1ccc(S(=O)(=O)Nc2cc(C)on2)cc1`, the Potency result was “inactive”.

As to `CCNC(=O)NCCCOc1cccc(CN2CCCCC2)c1`, the Potency result was “inactive”.

Consider `OCCCc1ccccc1`, for which the Potency entry was “inactive”.

With `O=c1[nH]c2ccccc2c(=O)n1CCCl`, the Potency entry was “inactive”.

For `CCCCCC1Nc2cc(C(F)(F)F)c(S(N)(=O)=O)cc2S(=O)(=O)N1` (configuration not stated), the Potency entry is “inactive”.

As to `CCCC(=O)O[C@]1(C(=O)COC(=O)CC)CC[C@H]2[C@@H]3CCC4=CC(=O)CC[C@]4(C)[C@H]3[C@@H](O)C[C@@]21C`, the Potency result is “inactive”.

Regarding `CC(C)C(=O)Nc1cccc(C(F)(F)F)c1`, the Potency result was “inactive”.

Regarding `OC1(c2ccc(Cl)cc2)CCNCC1`, the Potency result is “inactive”.

Take `Cc1cccc(C)c1NC(=O)c1ccc(N)cc1`: the Potency entry was “inactive”.

Take `CCOc1c(N2CCOCC2)cnn(C)c1=O`: the Potency result was “inactive”.

For `CCOc1ncc(F)c(=O)[nH]1`, the Potency entry was “inactive”.

In the case of `O=C(OCC(COC(=O)c1cccnc1)(COC(=O)c1cccnc1)COC(=O)c1cccnc1)c1cccnc1`, the Potency entry was “inactive”.

`CC(=O)Nc1c(I)c(NC(C)=O)c(I)c(C(=O)O)c1I`: the Potency result is “inactive”.

On to `C=CC[N+]1([C@H]2C[C@H]3[C@@H]4CC[C@H]5C[C@H](OC(C)=O)[C@@H](N6CCCCC6)C[C@]5(C)[C@H]4CC[C@]3(C)[C@H]2OC(=O)CC)CCCCC1`, for which the Potency result was “inactive”.

Regarding `COC(=O)/C=C(/C)N`, the Potency result is “inactive”.

In the case of `CCC(=O)O[C@]1(C(=O)COC)[C@@H](C)C[C@H]2[C@@H]3CCC4=CC(=O)C=C[C@]4(C)C3(F)[C@@H](O)C[C@@]21C` (some centres not stated), the Potency entry is “inactive”.

`CN(C)C(=O)CNC(=O)Cc1ccccc1`: the Potency result was “inactive”.

With `CCCCNc1ccc(C(=O)OCCN(CC)CC)cc1`, the Potency entry is “inactive”.

Consider `O=C1CCCc2c(O)cccc21`, for which the Potency result is “inactive”.

As for `CC(Oc1c(Cl)cccc1Cl)C1=NCCN1` (configuration not stated), the Potency result is “inactive”.

For the compound `CC(C)(C)C(O)/C=C/c1ccc2c(c1)OCO2` (configuration not stated), the Potency result is “inactive”.

For the compound `COC(=O)c1cc(S(N)(=O)=O)ccc1OC`, the Potency entry was “inactive”.

Consider `Nc1ccc([N+](=O)[O-])c(C(F)(F)F)c1`, for which the Potency result is “inactive”.

A short description of another test: qHTS of pediatric cancer cell lines to identify multiple opportunities for drug repurposing: Primary screen for BT-12 cells (AID 1347101). Further: nearly all actives have a fitted effect of over 25% in size. Particulars: BT-12 viability, CellTiter-Glo luminescence, 48 h; series mostly up to 57.3 µM. The method in brief:
as §1
Turning to `CCC1=C[C@@H]2CN(C1)Cc1c([nH]c3ccccc13)[C@@](C(=O)OC)(c1cc3c(cc1OC)N(C)[C@H]1[C@@](O)(C(=O)OC)[C@H](OC(C)=O)[C@]4(CC)C=CCN5CC[C@]31[C@@H]54)C2`, the Potency is 0.0347 µM (active).

Turning to `COc1cc2c(cc1OC)CN(C(=O)[C@H](C)N[C@@H](CCc1ccccc1)C(=O)O)[C@H](C(=O)O)C2`, the Potency entry was “inactive”.

For the compound `O=C(O)[C@@H](O)[C@H](O)[C@H](O)[C@@H](O)C(=O)O`, the Potency entry was “inactive”.

For the compound `CC(=O)OCC(=O)Nc1cc(C#N)cc(NC(=O)COC(C)=O)c1Cl`, the Potency result is “inactive”.

Regarding `O=C(Nc1ccc(S(=O)(=O)N2CCOCC2)cc1)c1cc(Cl)ccc1NS(=O)(=O)c1ccc(Cl)s1`, the Potency entry was “inactive”.

Turning to `C[C@]12CCC(=O)C=C1CC[C@@H]1[C@@H]2[C@@H](O)C[C@@]2(C)[C@H]1CC[C@]2(O)C(=O)COC(=O)CCC(=O)O`, the Potency entry was “inactive”.

Turning to `CC1(C)S[C@@H]2[C@H](NC(=O)C(c3ccccc3)S(=O)(=O)O)C(=O)N2[C@H]1C(=O)O` (some centres not stated), the Potency result was “inactive”.

As to `CC(=O)Nc1ccc(S(=O)(=O)Nc2cc(C)on2)cc1`, the Potency entry is “inactive”.

Consider `CCCCCCCCCCCCCCCCCCNC(=O)OC1CCN(C(=O)OC[C@H](COC(=O)N(Cc2cccc[n+]2CC)C(=O)c2ccccc2OC)OC)CC1`, for which the Potency is 8.71 µM (active).

In the case of `CCNC(=O)NCCCOc1cccc(CN2CCCCC2)c1`, the Potency entry is “inactive”.

Take `OCCCc1ccccc1`: the Potency entry was “inactive”.

Turning to `O=c1[nH]c2ccccc2c(=O)n1CCCl`, the Potency entry was “inactive”.

With `CCCCCC1Nc2cc(C(F)(F)F)c(S(N)(=O)=O)cc2S(=O)(=O)N1` (configuration not stated), the Potency entry was “inactive”.

Regarding `CCCC(=O)O[C@]1(C(=O)COC(=O)CC)CC[C@H]2[C@@H]3CCC4=CC(=O)CC[C@]4(C)[C@H]3[C@@H](O)C[C@@]21C`, the Potency entry was “inactive”.

Consider `OC1(c2ccc(Cl)cc2)CCNCC1`, for which the Potency result was “inactive”.

In the case of `Cc1cccc(C)c1NC(=O)c1ccc(N)cc1`, the Potency result is “inactive”.

With `CCOc1c(N2CCOCC2)cnn(C)c1=O`, the Potency entry is “inactive”.

Consider `CCOc1ncc(F)c(=O)[nH]1`, for which the Potency entry is “inactive”.

Take `O=C(OCC(COC(=O)c1cccnc1)(COC(=O)c1cccnc1)COC(=O)c1cccnc1)c1cccnc1`: the Potency entry is “inactive”.

Consider `CC(=O)Nc1c(I)c(NC(C)=O)c(I)c(C(=O)O)c1I`, for which the Potency entry is “inactive”.

For `C=CC[N+]1([C@H]2C[C@H]3[C@@H]4CC[C@H]5C[C@H](OC(C)=O)[C@@H](N6CCCCC6)C[C@]5(C)[C@H]4CC[C@]3(C)[C@H]2OC(=O)CC)CCCCC1`, the Potency result is “inactive”.

Take `OC1(c2ccc(Cl)c(C(F)(F)F)c2)CCN(CCCC(c2ccc(F)cc2)c2ccc(F)cc2)CC1`: the Potency was 21.9 µM (active).

For the compound `COC(=O)/C=C(/C)N`, the Potency entry was “inactive”.

With `CCCc1ccc(OCC(=O)N2CCN(C(=O)COc3ccc(CCC)cc3OC)CC2)c(OC)c1`, the Potency entry was “inactive”.

For `CN(C)C(=O)CNC(=O)Cc1ccccc1`, the Potency entry is “inactive”.

Turning to `CCCCNc1ccc(C(=O)OCCN(CC)CC)cc1`, the Potency entry was “inactive”.

`O=C1CCCc2c(O)cccc21`: the Potency entry was “inactive”.

On to `CC(Oc1c(Cl)cccc1Cl)C1=NCCN1` (configuration not stated), for which the Potency entry is “inactive”.

For the compound `CC(C)(C)C(O)/C=C/c1ccc2c(c1)OCO2` (configuration not stated), the Potency entry was “inactive”.

For the compound `COC(=O)c1cc(S(N)(=O)=O)ccc1OC`, the Potency result was “inactive”.

On to `Nc1ccc([N+](=O)[O-])c(C(F)(F)F)c1`, for which the Potency result was “inactive”.

For the compound `C/C=C(/C(=C/C)c1ccc(OC(C)=O)cc1)c1ccc(OC(C)=O)cc1`, the Potency result is “inactive”.
